For seven molecules, growth results are on record in PubChem BioAssay (NCI).

About 83,000 compounds went through this panel and 20% of them were active in at least one assay; those are over-represented in the sample as a whole.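 Cell lines were cultured in 96-well plates, exposed to a single compound concentration, and assessed for percent growth 48 hours later.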 Unmarked numbers belong to inactive results. Activity calls are given as the source filed them. How the source made its calls: active means growth percent below 10; inactive means the rest.

Among the test systems are DU-145 prostate; K-562 leukemia; MALME-3M melanoma; MDA-MB-231 breast; RXF 393 renal; SF-268 CNS; SF-295 CNS; SF-539 CNS; UACC-257 melanoma; M14 melanoma; HCT-15 colon; HT29 colon; SNB-75 CNS; SNB-19 CNS; U251 CNS; PC-3 prostate; SK-MEL-5 melanoma; UACC-62 melanoma; LOX IMVI melanoma; SK-MEL-28 melanoma.
Test in all cases: NCI-60 one-dose screen, 48 h (100 = growth as untreated, 0 = no growth, -100 = all killed)
Common to all, as to settings: 10 µM unless noted

For `O=C(NNC(=S)NC(=O)c1ccccc1)c1ccc(OCc2nc3ccc(Cl)cc3[nH]2)cc1`, the growth is 26.3% in the assay with DU-145 prostate; 4.64% (active) in the assay with K-562 leukemia; -75.4% (active) in the assay with MALME-3M melanoma; -71.2% (active) in the assay on MDA-MB-231 breast; -56.7% (active) in the assay on RXF 393 renal; -2.2% (active) with SF-268 CNS. Moreover, the growth with SF-295 CNS was -80.9% (active); in the assay on SF-539 CNS, -91.2% (active); in the assay on UACC-257 melanoma it was -24.8% (active); in the assay with M14 melanoma it was -54.5% (active); in the assay with HCT-15 colon it was -75.1% (active); in the assay with HT29 colon, -6.38% (active). Further, the growth in the assay with SNB-75 CNS is -17.8% (active); in the assay on SNB-19 CNS it was -12.9% (active); with U251 CNS, -71.4% (active); in the assay with PC-3 prostate it was 2.48% (active); with SK-MEL-5 melanoma, -73.4% (active); in the assay with UACC-62 melanoma, -88.4% (active). The figures for the growth in the assay with LOX IMVI melanoma and with SK-MEL-28 melanoma were -92.2% (active) and -82.7% (active), respectively.
`Cc1nn(-c2ccccc2)c2nc(C)n(CC(=O)N/N=C/c3cccc([N+](=O)[O-])c3)c(=O)c12`: the growth was 105% in the assay on DU-145 prostate; 91% in the assay with K-562 leukemia; 99% in the assay with MALME-3M melanoma; 78.5% in the assay with MDA-MB-231 breast; 84.2% in the assay on RXF 393 renal; 96.5% in the assay on SF-268 CNS. Besides, the growth is 101% in the assay on SF-295 CNS; 95.3% in the assay on SF-539 CNS; 101% in the assay with UACC-257 melanoma; 107% with M14 melanoma; 96.2% in the assay with HCT-15 colon; 102% in the assay with HT29 colon. The growth in the assay with SNB-75 CNS is 79.5%; with SNB-19 CNS, 77%; in the assay with U251 CNS, 98.3%; with PC-3 prostate, 80.1%; in the assay with SK-MEL-5 melanoma, 97.6%; in the assay on UACC-62 melanoma, 81.3%. Also, the results for the growth in the assay on LOX IMVI melanoma and with SK-MEL-28 melanoma were 88.8% and 106%, respectively.
Turning to `COc1cc(C2CC(c3ccc(S(=O)(=O)NCCNc4nc(N(C)C)nc(N5CCOCC5)n4)cc3)=Nc3c(N)nc(N)nc3N2)cc(OC)c1OC` (stereo not given), the growth was 109% with DU-145 prostate; 92.5% in the assay on K-562 leukemia; 92.6% in the assay with MALME-3M melanoma; 80.8% in the assay with MDA-MB-231 breast; 85.7% with RXF 393 renal; 89.6% in the assay on SF-268 CNS. Moreover, the growth was 94.4% in the assay with SF-295 CNS; 96.8% in the assay on SF-539 CNS; 99.8% in the assay on UACC-257 melanoma; 101% with M14 melanoma; 93.8% in the assay on HCT-15 colon; 99.8% in the assay with HT29 colon. Besides, the growth with SNB-75 CNS was 102%; in the assay with SNB-19 CNS, 96.2%; in the assay on U251 CNS it was 97.5%; with PC-3 prostate it was 96.3%; in the assay with SK-MEL-5 melanoma, 91.4%; with UACC-62 melanoma, 93.7%. The growth in the assay with LOX IMVI melanoma was 94.3%; with SK-MEL-28 melanoma, 100%.
For the molecule `O=C(N/N=C/c1c[nH]c2ccccc12)Nc1ccc(F)c(Cl)c1`, the growth with DU-145 prostate is 61.5%; in the assay with K-562 leukemia it was 15.4%; in the assay with MALME-3M melanoma, 56.3%; in the assay with MDA-MB-231 breast, 61.3%; with RXF 393 renal it was 18.3%; with SF-268 CNS, 39.7%. In addition, the growth was 13.8% with SF-295 CNS; 27.3% in the assay with SF-539 CNS; 60.9% in the assay on UACC-257 melanoma; 33.7% with M14 melanoma; 20.2% with HCT-15 colon; 33.5% in the assay with HT29 colon. Besides, the growth in the assay on SNB-75 CNS is 48%; with SNB-19 CNS, 73.4%; in the assay on U251 CNS it was 42.2%; with PC-3 prostate it was 43.3%; with SK-MEL-5 melanoma, 34%; in the assay on UACC-62 melanoma, 48.6%. In addition, the growth in the assay on LOX IMVI melanoma is 4.2% (active); in the assay with SK-MEL-28 melanoma, 58.8%.
Consider `c1n[nH]cc1-c1nc2ccc3cn[nH]c3c2c2c1CCCC2`, for which the growth with DU-145 prostate is 93%; with K-562 leukemia, 101%; in the assay with MALME-3M melanoma it was 72.9%; with MDA-MB-231 breast, 58.3%; with RXF 393 renal, 44.8%; in the assay on SF-268 CNS, 94.1%. The growth in the assay on SF-295 CNS is 89.4%; with SF-539 CNS, 80.8%; with UACC-257 melanoma it was 100%; with M14 melanoma, 93.2%; with HCT-15 colon it was 96.2%; in the assay on HT29 colon, 95.5%. For the same molecule, the growth in the assay on SNB-75 CNS was 108%; with SNB-19 CNS it was 82.2%; in the assay with U251 CNS it was 88%; in the assay on PC-3 prostate it was 73.4%; with SK-MEL-5 melanoma it was 81.7%; in the assay on UACC-62 melanoma, 81.4%. Moreover, the growth is 69.9% with LOX IMVI melanoma and 98.2% with SK-MEL-28 melanoma.
For the molecule `COc1ccc(C(=O)c2c(N)c(C#N)cn2-c2ccc([N+](=O)[O-])cc2)cc1`, the growth in the assay with DU-145 prostate is 109%; in the assay on K-562 leukemia, 104%; with MALME-3M melanoma, 102%; in the assay with MDA-MB-231 breast, 99%; with RXF 393 renal, 94.2%; in the assay with SF-268 CNS it was 99.6%. Further, the growth with SF-295 CNS was 91.9%; in the assay on SF-539 CNS, 95.7%; in the assay with UACC-257 melanoma, 111%; with M14 melanoma, 113%; with HCT-15 colon, 104%; in the assay on HT29 colon it was 102%. The growth was 92.2% in the assay on SNB-75 CNS; 100% with SNB-19 CNS; 111% in the assay with U251 CNS; 109% in the assay on PC-3 prostate; 102% in the assay on SK-MEL-5 melanoma; 93.1% with UACC-62 melanoma. Also, the growth in the assay with LOX IMVI melanoma was 96.3%; in the assay with SK-MEL-28 melanoma, 112%.
Consider `Clc1ccccc1Nc1nnc(-c2c[nH]c3ccccc23)o1`, for which the growth in the assay on DU-145 prostate is 21.5%; in the assay with K-562 leukemia it was 6.76% (active); with MALME-3M melanoma, 41.9%; in the assay with MDA-MB-231 breast it was 16%; in the assay on RXF 393 renal, -5.74% (active); in the assay on SF-268 CNS, 48.5%. For the same molecule, the growth in the assay with SF-295 CNS was 9.04% (active); with SF-539 CNS, -43.6% (active); in the assay on UACC-257 melanoma, 65%; in the assay with M14 melanoma, 22.8%; in the assay with HCT-15 colon, 26.1%; in the assay with HT29 colon, 2.07% (active). For the same molecule, the growth in the assay with SNB-75 CNS was 42%; with SNB-19 CNS, 41%; in the assay on U251 CNS, 7.39% (active); in the assay with PC-3 prostate, 32.7%; in the assay on SK-MEL-5 melanoma it was 9.29% (active); in the assay on UACC-62 melanoma it was 15.2%. Besides, the growth with LOX IMVI melanoma was 15.5%; in the assay on SK-MEL-28 melanoma, 59.4%.
